Assay results: ChEMBL document CHEMBL3988442, “University of Dundee, Small-Polar-MMV Screening Library” (2021)
Hit rate of the full screen: of about 48,000 compounds, about 13,000 (27%) showed an effect of 50% or more. The list shows a part of the results.

These compounds were tested on Wolbachia pipientis (assay: Anti-Wolbachia Cell-Based Screen). Details: 5 µM.
Format: functional
Parameters: scale not given: in the data most compounds retested in dose-response had high values

Question: Which “Percent Effect” value does the source give for `CN(C)CCNC(=O)Cn1cnc2cc(NC(=O)C3CC3)ccc21` here?
Answer: 109.1%

Question: Which “Percent Effect” value does the source give for `CCOCCn1nc(C)cc1C(=O)N1CC[C@](C)(O)C(C)(C)C1` here?
Answer: 2.862%

Question: How did the “Percent Effect” value turn out when `O=C(c1ccnn1-c1ccc2ccccn12)N1CCOCC1` was run?
Answer: 95.26%

Question: Which “Percent Effect” value does the source give for `Cc1occc1C(=O)N1C[C@H](Oc2ccccn2)[C@H]2OCCC[C@H]21.O=C(O)C(F)(F)F` here?
Answer: -5.077%

Question: `N#Cc1cc(N2CCC(CS(N)(=O)=O)CC2)nc2ccccc12` was tested. Which “Percent Effect” value did it give?
Answer: -7.143%

Question: How did the “Percent Effect” value turn out when `COc1ccc(-c2nnc([C@H]3CCN(C4CCC4)C3)o2)cc1` was run?
Answer: -7.791%

Question: Which “Percent Effect” value does the source give for `Cc1cnc(N2CCCC(O)C2)nc1-c1ccnn1C` (centres undefined) here?
Answer: -3.995%

Question: Which “Percent Effect” value does the source give for `Cc1ccn(-c2ccc(N3CCCN(Cc4ccccc4)CC3)nn2)n1` here?
Answer: 1.996%

Question: Which “Percent Effect” value does the source give for `O=C(Cc1cccc(O)c1)N1CCCC(O)(CN2CCOCC2)CC1` (centres undefined) here?
Answer: 193.2%

Question: For `Cc1nn2cc(CCNC(=O)c3cc(C(C)C)no3)nc2s1`, which “Percent Effect” value is on record?
Answer: -4.133%

Question: For `N#Cc1ccc(CNCC(C(=O)N2CCOCC2)c2ccccc2)cc1` (centres undefined), which “Percent Effect” value is on record?
Answer: -11.01%

Question: `O=C(O)C1(n2ccc(-c3ccco3)n2)CCN(Cc2cccnc2)CC1` was tested. Which “Percent Effect” value did it give?
Answer: 100.5%

Question: How did the “Percent Effect” value turn out when `Cc1nc2ccccc2n1Cc1cc(C(=O)NC2CCOC2)no1` (centres undefined) was run?
Answer: 107.5%

Question: For `CN(c1ccc(-c2nc(C3CC3)no2)cn1)C1CCOCC1`, which “Percent Effect” value is on record?
Answer: 5.539%

Question: How did the “Percent Effect” value turn out when `O=C1CN(c2ccc(CNC(=O)c3ccc[nH]3)cc2F)CCN1` was run?
Answer: 1.628%

Question: With `CCOCC1CN(Cc2ccco2)Cc2ccnn2C1` (centres undefined) as the compound, how does the “Percent Effect” value read?
Answer: -17.9%

Question: With `O=C(Nc1cccnc1-n1cncn1)C1CCC1` as the compound, how does the “Percent Effect” value read?
Answer: -13.11%

Question: For `CCN(Cc1ccc2c(c1)OCO2)C(=O)c1ccc(=O)n(C)c1`, which “Percent Effect” value is on record?
Answer: -0.5548%

Question: `Cc1n[nH]c(C)c1-c1cc(-c2cccc(O)c2)nc(N)c1C#N` was tested. Which “Percent Effect” value did it give?
Answer: 88.86%

Question: With `O=C(C[C@@H]1COC[C@H]2CN(CC3CCOCC3)C[C@@H]12)N1CCCCO1.O=C(O)C(F)(F)F` as the compound, how does the “Percent Effect” value read?
Answer: -14.45%

Question: `CCn1nc(C)c(CN2CCC(c3ccc(C(=O)O)cc3)C2)c1C` (centres undefined) was tested. Which “Percent Effect” value did it give?
Answer: -3.844%

Question: `COCCc1noc(-c2ccc(-c3ccc(N)nc3)nc2)n1` was tested. Which “Percent Effect” value did it give?
Answer: 3.848%

Question: Which “Percent Effect” value does the source give for `Cc1ccc(CNC(=O)NCc2ccco2)s1` here?
Answer: 117.2%

Question: How did the “Percent Effect” value turn out when `O=C(CSc1ccc2c(c1)OCCO2)NS(=O)(=O)c1ccccc1Cl` was run?
Answer: -4.158%

Question: Which “Percent Effect” value does the source give for `COc1c(CNCc2ccc(C(=O)N3CCCC3)cc2)c(C)nn1C.Cl` here?
Answer: 173.2%

Question: Which “Percent Effect” value does the source give for `Cn1nccc1C(=O)N1CCCC1c1ccc(C(=O)N2CCOCC2)s1` (centres undefined) here?
Answer: -16.33%

Question: For `O=C(CC1CC1)N1CCCC2(CCC(=O)N2CC2CC2)CC1` (centres undefined), which “Percent Effect” value is on record?
Answer: 113.9%

Question: Which “Percent Effect” value does the source give for `CC(C)c1nnc2n1CCN(C(=O)c1cnc(C3CC3)s1)C2` here?
Answer: -14.42%

Question: How did the “Percent Effect” value turn out when `COc1cnc(CN2CCN(CC(C)C)C(=O)C2C)cc1O` (centres undefined) was run?
Answer: -7.655%

Question: For `Cl.c1nc(CCC2CCCN2)cc(N2CCCOCC2)n1` (centres undefined), which “Percent Effect” value is on record?
Answer: -10.48%

Question: `CCCN1C[C@H]2CC[C@@H]1CN(Cc1cccc(-n3cccn3)c1)C2` was tested. Which “Percent Effect” value did it give?
Answer: -7.313%

Question: For `Cc1nnc(C(C)N2CCc3[nH]c4ccc(Cl)cc4c3C2)o1` (centres undefined), which “Percent Effect” value is on record?
Answer: 96.73%

Question: For `CCCc1cc(N2CCCC2Cn2nc(C)nc2C)n2ncnc2n1` (centres undefined), which “Percent Effect” value is on record?
Answer: -15.77%

Question: For `CC(C)c1noc(CCC(=O)Nc2cc(F)ccc2F)n1`, which “Percent Effect” value is on record?
Answer: 6.757%

Question: `COc1ccc(OCC(=O)n2nc(C)c(C)c2C)cc1` was tested. Which “Percent Effect” value did it give?
Answer: 7.668%

Question: Which “Percent Effect” value does the source give for `COCCc1noc(CN2CCCC2Cn2cc(C)cn2)n1` (centres undefined) here?
Answer: 0.3604%

Question: `Cc1csc(CNC(=O)NCC(O)c2ccc(F)cc2)n1` (centres undefined) was tested. Which “Percent Effect” value did it give?
Answer: 8.268%

Question: With `COc1ccc(CNC(=O)NCC(O)(c2cccs2)C2CC2)cc1` (centres undefined) as the compound, how does the “Percent Effect” value read?
Answer: 11.16%

Question: With `CC[C@H]1CN(C(=O)c2cccnc2)CC[C@H]1CC(=O)NC1CC1` as the compound, how does the “Percent Effect” value read?
Answer: 4.498%

Question: With `COC(=O)CCCNC(=O)N1CCc2c(F)ccc(F)c2C1` as the compound, how does the “Percent Effect” value read?
Answer: -9.292%

Question: Which “Percent Effect” value does the source give for `CN(Cc1ccc2c(c1)OCO2)Cc1cscn1` here?
Answer: 9.115%

Question: `COCC(=O)N1CCc2nc(C(=O)N(C)C)sc2CC1` was tested. Which “Percent Effect” value did it give?
Answer: -18.32%

Question: How did the “Percent Effect” value turn out when `COc1cc(OC)cc(C2NC(=O)CN2Cc2ccc(Br)cc2)c1` (centres undefined) was run?
Answer: 85.78%

Question: Which “Percent Effect” value does the source give for `CCOc1cccc2c1OCC(C(=O)NS(=O)(=O)c1cccs1)=C2` here?
Answer: 95.96%

Question: For `CCn1cnc2c(c(Br)nn2C)c1=O`, which “Percent Effect” value is on record?
Answer: -4.609%

Question: With `O=S(=O)(Cc1ccccc1F)NCCN1CCOCC1` as the compound, how does the “Percent Effect” value read?
Answer: -10.21%

Question: For `COCCN1C[C@H]2CN(Cc3cccc(OC)c3)CCN2C1=O`, which “Percent Effect” value is on record?
Answer: -3.935%

Question: Which “Percent Effect” value does the source give for `COCCOc1ccc(-c2noc([C@@H]3CCCN3C3CCC3)n2)cn1` here?
Answer: -15.03%

Question: How did the “Percent Effect” value turn out when `O=C1CCC2(CCCN(C(=O)c3cccs3)C2)N1` (centres undefined) was run?
Answer: -85.27%
